The term AC50 denotes the midpoint of the concentration-response curve, whichever way the signal moves.

Holding throughout (settings): mRNA level, 48 h; actives raise or lower the signal
Read-out in assay [1]: ABC Transporter (ABCC2), ABCC2 (gene 1244)
The experiment in a line: LTEA_HepaRG_ABCC2: Life Technologies and Expression Analysis (LTEA) Assay for ABC Transporter (ABCC2) using HepaRG (AID 2283464). The method, boiled down:
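HepaRG, 48 h post-plating; serum-free induction medium; cpd 8-pt, 100 uM top, half-log, 0.5% DMSO, duplicate, 48 h. Readout: ABCC2 mRNA by qRT-PCR, norm. ACTB/GAPDH/POLR2A. Bidirectional fit vs DMSO baseline.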

Read-out in assay [2]: Broad substrate specificity ATP-binding cassette transporter ABCG2 (Homo sapiens) (UniProt Q9UNQ0)
Description: LTEA_HepaRG_ABCG2: Life Technologies and Expression Analysis (LTEA) Assay for ABC Transporter (ABCG2) using HepaRG (AID 2283465). An outline of the steps: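 Differentiated HepaRG cells in serum-free induction medium were exposed for 48 h, in duplicate, to eight half-log concentrations up to 100 uM in 0.5% DMSO. ABCG2 mRNA was measured by TaqMan qRT-PCR, normalized to ACTB, GAPDH and POLR2A, and fitted bidirectionally versus DMSO.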

Read-out in assay [3]: ATP-citrate lyase (ACLY), ACLY (gene 47)
Description: LTEA_HepaRG_ACLY: Life Technologies and Expression Analysis (LTEA) Assay for ATP-citrate lyase (ACLY) using HepaRG (AID 2283466). The method, boiled down:
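Differentiated human HepaRG cells in serum-free induction medium exposed 48 h, in duplicate, to eight half-log concentrations from 100 uM top in 0.5% DMSO; ACLY mRNA measured by qRT-PCR, normalized to ACTB, GAPDH, POLR2A, fitted bidirectionally versus DMSO.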

Read-out in assay [4]: Peroxisomal acyl-coenzyme A oxidase 1 (ACOX1) gene, ACOX1 (gene 51)
Description: LTEA_HepaRG_ACOX1: Life Technologies and Expression Analysis (LTEA) Assay for Peroxisomal acyl-coenzyme A oxidase 1 (ACOX1) gene using HepaRG (AID 2283467). The method, boiled down:
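Differentiated human HepaRG cells were exposed in duplicate for 48 h in serum-free induction medium to eight half-log concentrations up to 100 uM in 0.5% DMSO. ACOX1 mRNA was then quantified by TaqMan qRT-PCR, normalized to ACTB, GAPDH and POLR2A.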

Read-out in assay [5]: Alkaline Phosphatase, Placental (ALPP) gene, ALPP (gene 250)
Description: LTEA_HepaRG_ALPP: Life Technologies and Expression Analysis (LTEA) Assay for Alkaline Phosphatase, Placental (ALPP) gene using HepaRG (AID 2283468). An outline of the steps: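 HepaRG, 48 h plating then 48 h dosing, serum-free induction medium, 0.5% DMSO. 8 conc, half-log, max 100 uM, duplicates. Endpoint: ALPP transcript by qRT-PCR, housekeeping-normalized; gain or loss fitted vs DMSO.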

Read-out in assay [6]: Bcl-2 (BAX) gene, BAX (gene 581)
Description: LTEA_HepaRG_BAX: Life Technologies and Expression Analysis (LTEA) Assay for Bcl-2 (BAX) gene using HepaRG (AID 2283470). The method, boiled down: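 Concentration-response endpoint fitted in both directions relative to 0.5% DMSO vehicle. Human HepaRG cultures receive test chemicals for 48 h at up to 100 uM; BAX mRNA is quantified by qRT-PCR against housekeeping genes.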

Read-out in assay [7]: adenosine kinase (ADK) gene, ADK (gene 132)
Description: LTEA_HepaRG_ADK: Life Technologies and Expression Analysis (LTEA) Assay for adenosine kinase (ADK) gene using HepaRG (AID 2283471). An outline of the steps: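 ADK expression quantified by qRT-PCR, normalised to three housekeeping genes, after 48 h exposure of HepaRG cells to eight concentrations (top 100 uM, half-log steps, duplicate, 0.5% DMSO). Up- or down-regulation fitted relative to vehicle.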

Read-out in assay [8]: Alpha-fetoprotein (AFP) gene, AFP (gene 174)
Description: LTEA_HepaRG_AFP: Life Technologies and Expression Analysis (LTEA) Assay for Alpha-fetoprotein (AFP) gene using HepaRG (AID 2283472). An outline of the steps: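 After a 48 h plating period, cells are moved to serum-free induction medium and dosed in duplicate (100 uM maximum, half-log dilutions, 0.5% DMSO) for another 48 h. Total RNA goes to TaqMan qRT-PCR; AFP signal is housekeeping-normalized.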

Read-out in a further assay: BCL2L11 (gene 10018)
Description: LTEA_HepaRG_BCL2L11: Life Technologies and Expression Analysis (LTEA) Assay for Bcl-2 (BCL2L11) gene using HepaRG (AID 2283473). The method, boiled down: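 Read-out is BCL2L11 transcript level by qRT-PCR, normalized to three housekeeping genes and fitted bidirectionally against 0.5% DMSO vehicle. HepaRG cells received chemicals for 48 h in serum-free induction medium, 100 uM down in half-log dilutions.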

Read-out in assay [9]: Apolipoprotein A-V (APOA5) gene, APOA5 (gene 116519)
Description: LTEA_HepaRG_APOA5: Life Technologies and Expression Analysis (LTEA) Assay for Apolipoprotein A-V (APOA5) gene using HepaRG (AID 2283474). An outline of the steps: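 Readout is APOA5 transcript level by qRT-PCR on Fluidigm dynamic arrays, normalized to three housekeeping genes. HepaRG cultures received chemicals for 48 h at up to 100 uM (half-log steps, 0.5% DMSO), with gain or loss scored relative to DMSO.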

Read-out in assay [10]: Apoptosis regulator Bcl-2 (Homo sapiens) (UniProt P10415)
The experiment in a line: LTEA_HepaRG_BCL2: Life Technologies and Expression Analysis (LTEA) Assay for Bcl-2 gene using HepaRG (AID 2283475).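 Note: BCL2 transcript by TaqMan qRT-PCR normalised to ACTB GAPDH and POLR2A.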 An outline of the steps: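 Expression change of BCL2 mRNA in HepaRG after 48 h dosing, quantified by TaqMan qRT-PCR against three endogenous controls. Concentration-response used eight points up to 100 uM, vehicle 0.5% DMSO.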

Read-out in assay [11]: Bcl-2 (BID) gene, BID (gene 637)
The experiment in a line: LTEA_HepaRG_BID: Life Technologies and Expression Analysis (LTEA) Assay for Bcl-2 (BID) gene using HepaRG (AID 2283476). An outline of the steps: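 Gain or loss of BID expression is fitted relative to 0.5% DMSO vehicle. Human HepaRG liver cells received a 48 h chemical exposure over an eight-point concentration range.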

Read-out in the next assay: Caspase-3 (Homo sapiens) (UniProt P42574)
The experiment in a line: LTEA_HepaRG_CASP3: Life Technologies and Expression Analysis (LTEA) Assay for cysteine-aspartic acid protease (CASP3) using HepaRG (AID 2283477). The method, boiled down: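 Read-out is CASP3 mRNA level by TaqMan qRT-PCR in human HepaRG cells after 48 h chemical exposure. Eight half-log concentrations topping at 100 uM were tested in 0.5% DMSO; gain or loss was fitted relative to DMSO.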

Read-out in assay [12]: Cytochrome P450 (CYP24A1), CYP24A1 (gene 1591)
Description: LTEA_HepaRG_CYP24A1: Life Technologies and Expression Analysis (LTEA) Assay for Cytochrome P450 (CYP24A1) using HepaRG (AID 2283478). The method, boiled down: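 HepaRG, 48 h chemical exposure, 8-pt half-log CRC from 100 uM, 0.5% DMSO vehicle, duplicates. Endpoint: CYP24A1 mRNA by Fluidigm TaqMan qRT-PCR, normalized ACTB/GAPDH/POLR2A; gain/loss fit vs DMSO.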

Read-out in assay [13]: Cytochrome P450 (CYP1A2), CYP1A2 (gene 1544)
Description: LTEA_HepaRG_CYP1A2: Life Technologies and Expression Analysis (LTEA) Assay for Cytochrome P450 (CYP1A2) using HepaRG (AID 2283479). The method, boiled down: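 CYP1A2 transcript induction or loss, quantified by Fluidigm qRT-PCR against three housekeeping genes, was fitted bidirectionally against 0.5% DMSO controls. Human HepaRG cells received eight half-log concentrations from 100 uM over 48 h.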

Read-out in assay [14]: cysteine-aspartic acid protease (CASP8), CASP8 (gene 841)
Description: LTEA_HepaRG_CASP8: Life Technologies and Expression Analysis (LTEA) Assay for cysteine-aspartic acid protease (CASP8) using HepaRG (AID 2283480). An outline of the steps:
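Differentiated human HepaRG cells, plated 48 h then switched to serum-free induction medium, were exposed in duplicate for 48 h to 8 half-log concentrations up to 100 uM in 0.5% DMSO. CASP8 mRNA was quantified by qRT-PCR, normalized to ACTB/GAPDH/POLR2A.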

Read-out in assay [15]: Cytochrome P450 (CYP2B6), CYP2B6 (gene 1555)
Description: LTEA_HepaRG_CYP2B6: Life Technologies and Expression Analysis (LTEA) Assay for Cytochrome P450 (CYP2B6) using HepaRG (AID 2283481). An outline of the steps:
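HepaRG cells plated 48 h, switched to serum-free induction medium, then dosed 48 h (8 points, half-log from 100 uM, 0.5% DMSO). RNA isolated; CYP2B6 expression measured by qRT-PCR; gain or loss fitted relative to DMSO.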

Read-out in assay [16]: Cytochrome P450 2C19 (Homo sapiens) (UniProt P33261)
The experiment in a line: LTEA_HepaRG_CYP2C19: Life Technologies and Expression Analysis (LTEA) Assay for CYP2C19 using HepaRG (AID 2283482). The method, boiled down: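 Transcript levels of CYP2C19 were quantified by qRT-PCR after HepaRG cells were treated for 48 hours with test chemicals up to 100 uM (eight half-log concentrations, 0.5% DMSO vehicle). Gain or loss of signal was fitted relative to DMSO.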

Read-out in another assay: CYP2C8 (gene 1558)
The experiment in a line: LTEA_HepaRG_CYP2C8: Life Technologies and Expression Analysis (LTEA) Assay for CYP2C8 using HepaRG (AID 2283483). The method, boiled down: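 Differentiated human HepaRG cells were exposed for 48 h in serum-free induction medium to eight half-log concentrations up to 100 uM in 0.5% DMSO, in duplicate. CYP2C8 mRNA was measured by TaqMan qRT-PCR, normalized to ACTB, GAPDH and POLR2A, and fitted bidirectionally against DMSO.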

Molecules are shown by their SMILES. Active and inactive are the calls of the source. Rule for the calls: active = hit-call score of the fitted dose curve at least 0.9, where 1 is the maximum; inactive = score below 0.9.

Sequence of Broad substrate specificity ATP-binding cassette transporter ABCG2 (Homo sapiens) (Q9UNQ0 whole entry, looked up): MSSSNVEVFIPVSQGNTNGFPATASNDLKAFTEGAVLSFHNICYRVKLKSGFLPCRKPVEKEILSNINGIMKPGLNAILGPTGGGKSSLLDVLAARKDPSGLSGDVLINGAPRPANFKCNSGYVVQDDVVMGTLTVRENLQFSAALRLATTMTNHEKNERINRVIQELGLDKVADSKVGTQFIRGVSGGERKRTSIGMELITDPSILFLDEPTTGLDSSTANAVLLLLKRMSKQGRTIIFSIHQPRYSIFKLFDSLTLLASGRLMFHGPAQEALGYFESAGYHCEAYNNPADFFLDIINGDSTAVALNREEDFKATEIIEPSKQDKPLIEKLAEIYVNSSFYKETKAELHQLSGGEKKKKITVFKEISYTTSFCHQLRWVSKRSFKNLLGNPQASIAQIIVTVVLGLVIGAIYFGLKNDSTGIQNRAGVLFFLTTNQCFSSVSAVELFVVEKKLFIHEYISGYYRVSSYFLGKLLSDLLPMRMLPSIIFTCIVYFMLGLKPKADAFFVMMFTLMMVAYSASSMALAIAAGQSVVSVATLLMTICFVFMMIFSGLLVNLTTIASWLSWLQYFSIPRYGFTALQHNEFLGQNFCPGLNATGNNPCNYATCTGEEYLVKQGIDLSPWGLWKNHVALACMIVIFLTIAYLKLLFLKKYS
Sequence of Cytochrome P450 2C19 (Homo sapiens) (P33261 whole entry, looked up): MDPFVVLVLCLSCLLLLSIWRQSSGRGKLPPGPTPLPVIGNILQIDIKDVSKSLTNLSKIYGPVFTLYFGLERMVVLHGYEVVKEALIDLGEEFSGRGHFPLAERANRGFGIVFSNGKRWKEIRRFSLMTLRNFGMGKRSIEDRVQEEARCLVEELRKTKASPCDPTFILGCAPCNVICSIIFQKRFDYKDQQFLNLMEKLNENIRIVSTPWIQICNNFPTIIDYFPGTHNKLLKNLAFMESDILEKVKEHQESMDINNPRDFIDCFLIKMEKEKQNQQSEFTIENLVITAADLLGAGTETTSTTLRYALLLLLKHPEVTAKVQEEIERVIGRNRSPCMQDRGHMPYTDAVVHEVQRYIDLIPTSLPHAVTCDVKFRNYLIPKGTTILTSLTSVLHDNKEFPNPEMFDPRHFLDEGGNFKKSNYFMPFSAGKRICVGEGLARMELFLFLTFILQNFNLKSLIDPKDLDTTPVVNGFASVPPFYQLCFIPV
Sequence of Caspase-3 (Homo sapiens) (P42574 whole entry, looked up): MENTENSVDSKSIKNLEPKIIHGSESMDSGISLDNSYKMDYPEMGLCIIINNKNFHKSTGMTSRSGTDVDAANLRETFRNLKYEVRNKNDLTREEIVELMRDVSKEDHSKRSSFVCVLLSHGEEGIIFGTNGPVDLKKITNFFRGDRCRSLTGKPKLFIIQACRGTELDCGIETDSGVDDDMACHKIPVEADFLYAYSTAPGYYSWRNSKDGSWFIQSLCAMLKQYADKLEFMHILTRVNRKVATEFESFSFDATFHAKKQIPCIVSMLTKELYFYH
Sequence of Apoptosis regulator Bcl-2 (Homo sapiens) (P10415 whole entry, looked up): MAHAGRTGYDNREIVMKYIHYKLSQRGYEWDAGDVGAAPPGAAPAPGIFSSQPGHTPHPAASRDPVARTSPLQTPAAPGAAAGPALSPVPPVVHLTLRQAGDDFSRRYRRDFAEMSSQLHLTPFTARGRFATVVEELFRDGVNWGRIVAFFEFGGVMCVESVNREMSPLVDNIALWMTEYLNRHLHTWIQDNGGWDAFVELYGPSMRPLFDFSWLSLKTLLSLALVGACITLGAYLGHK

In the case of `O=[N+]([O-])c1ccccc1`, the call in assay [1], in [2], in [3], in [4], in [5] and in assay [6] was inactive. The molecule was classed as inactive (in assay [7]; in assay [8]; with BCL2L11 (gene 10018); in [9]; in [10]; in assay [11]). The outcome (with Caspase-3 (Homo sapiens); in assay [12]; in assay [13]; in assay [14]; in assay [15]; in assay [16]) was inactive. For the same molecule, the molecule was called inactive in the assay with CYP2C8 (gene 1558).
For `O=C(O)C(Cl)Cl`, the molecule was classed as inactive in [1], in [2], in assay [3], in [4], in assay [5] and in assay [6]. The molecule was called inactive (in assay [7]; in assay [8]; with BCL2L11 (gene 10018); in assay [9]; in assay [10]; in assay [11]). For the same molecule, the outcome (with Caspase-3 (Homo sapiens); in assay [12]; in assay [13]; in assay [14]; in assay [15]; in assay [16]) was inactive. In the assay with CYP2C8 (gene 1558), the result was inactive.
In the case of `c1nc[nH]n1`, the molecule was called inactive in assay [1], in assay [2], in assay [3], in [4], in [6] and in [7]. Moreover, the call (in assay [8]; in the assay with BCL2L11 (gene 10018); in [10]; in the assay with Caspase-3 (Homo sapiens); in assay [14]; in [15]) was inactive. Moreover, the result (in [16]; with CYP2C8 (gene 1558)) was inactive. The AC50 in assay [5] is 109 nM (active); in assay [9] it was 112 nM (active); in [11], 89.7 nM (active); in assay [12], 185 nM (active); in [13], 109 nM (active).
On to `Nc1ccc(Cl)cc1`, for which the call in [1], in assay [2], in [3], in assay [4], in assay [5] and in [6] was inactive. Moreover, the outcome (in assay [7]; in assay [8]; with BCL2L11 (gene 10018); in assay [9]; in assay [10]; in assay [11]) was inactive. In addition, the result (with Caspase-3 (Homo sapiens); in assay [12]; in assay [14]; in assay [15]; in assay [16]; in the assay with CYP2C8 (gene 1558)) was inactive. For the same molecule, the AC50 in [13] was 33400 nM (active).
On to `CCCCCCCc1ccc(O)cc1`, for which the call in [1], in assay [2], in assay [3], in assay [4], in [5] and in [6] was inactive. Further, the outcome (in [7]; in assay [8]; with BCL2L11 (gene 10018); in assay [9]; in [10]; in assay [11]) was inactive. Also, the molecule was classed as inactive (in the assay with Caspase-3 (Homo sapiens); in [12]; in assay [13]; in [14]; in assay [15]; in assay [16]). Further, the outcome in the assay with CYP2C8 (gene 1558) was inactive.
Take `CSC(C)(C)C=NO`: the molecule was called inactive in assay [1], in assay [2], in assay [3], in assay [4], in [5] and in assay [6]. Also, the molecule was classed as inactive (in assay [7]; in assay [8]; with BCL2L11 (gene 10018); in assay [9]; in assay [10]; in [11]). Besides, the molecule was called inactive (in the assay with Caspase-3 (Homo sapiens); in assay [12]; in assay [13]; in assay [14]; in assay [15]; in assay [16]). Besides, the molecule was classed as inactive in the assay with CYP2C8 (gene 1558).

The values are drawn from PubChem BioAssay (EPA / NIEHS).
